# Source: PMC12136788
# The full ranking holds about 5,800 sequences; the median of “enrichment r” is about 0.68, and the highest 2% start at about 11. What follows is part of a selection rich in the highest values, with near analogues and random picks from the rest.
# T1: UNK ZnF1-6 (called full-length) (human, UniProt Q9C0B0 30-357)
# T1 sequence: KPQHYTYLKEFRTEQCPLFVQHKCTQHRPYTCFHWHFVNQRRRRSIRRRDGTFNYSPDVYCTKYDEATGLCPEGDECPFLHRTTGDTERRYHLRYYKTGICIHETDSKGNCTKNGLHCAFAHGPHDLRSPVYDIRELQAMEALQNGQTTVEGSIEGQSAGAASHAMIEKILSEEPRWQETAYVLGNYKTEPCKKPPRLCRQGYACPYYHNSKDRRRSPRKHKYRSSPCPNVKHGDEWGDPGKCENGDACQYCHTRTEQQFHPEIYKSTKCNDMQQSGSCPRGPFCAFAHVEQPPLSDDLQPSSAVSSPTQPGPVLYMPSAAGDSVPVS
# B1: chr1:150647640:150647741:-|3pUTR|ENSG00000143457|unk|FALSE|unique (ssRNA)
# RNA: GGGAGUUCUACAGUCCGACGAUCAGAUUCAAUUACCUGGAUGUCAAAGUCCUAGAGCCAGAAAUAUAUUCUCUCAUCCCUCUUAGCAUUCUCUUGCUCCCUCAUUCACUAGGGCAAAUGUCUAAAUGAAGAAAAGUCUCUCUCCAACAGAGGAUUGAGCAUCA
# B2: chr1:109062613:109062715:-|3pUTR|ENSG00000197780|unk|total|mutant (ssRNA)
# RNA: GGGAGUUCUACAGUCCGACGAUCAGUUCUGAAUACACAGGUUUUGUGUGUAUUUACUCUAUGUAUUAAAUUAUUAUUGCCCUCCGUUUAAAGUAAGGAUUACAAUUGGAUUUAAGCCGAUCACUGAAUGUUAUUGUUUAUGAACAACAGAGGAUUGAGCAUCA
# B3: chrX:80717640:80717741:-|CDS|ENSG00000165288|msi1|FALSE|unique (ssRNA)
# RNA: GGGAGUUCUACAGUCCGACGAUCCUGAGAAGUCCAAACAUGGACAUAUCUUCUUCCCCAAACAUCAGGCUUCGAAGACAUAGUAGUCAAAUUGAAGGUGUUAGACAAAUGCAUAACAAUGCUCCUCGGAGCCAGAUGGCCACUCAACAGAGGAUUGAGCAUCA
# B4: chr6:37331633:37331734:+|3pUTR|ENSG00000065491|unk|FALSE|unique (ssRNA)
# RNA: GGGAGUUCUACAGUCCGACGAUCCCGUUCCCCUUCUGCCCCAGUCUGAGCCAGUGAGGGGUAGCUUUUUAAAACCAUUAUUCUAGAUGGAGGAGGCACUGAUGCUUGUAACUCUGGAAAGAGGCCUACACCCAAGGGCUAGGACAACAGAGGAUUGAGCAUCA
# B5: chr9:91409354:91409467:-|CDS|ENSG00000165030|unk|total|mutant (ssRNA)
# RNA: GGGAGUUCUACAGUCCGACGAUCAAUGAAAGACAGUGGCUACAAAGUUUCUGACCCAGAGAACUUGUAUUUGAAGCAGGGGACCGCAAACUUAUCUGCAGAGGUUGUCUCACUCAAGAGACUUACCGCCACACAACCAAUCUCCAACAGAGGAUUGAGCAUCA
# B6: chr11:85958428:85958534:-|3pUTR|ENSG00000073921|unk|FALSE|unique (ssRNA)
# RNA: GGGAGUUCUACAGUCCGACGAUCAGAAACAAUAACUGAAAUUAACUUUUCUUUUUUUAAAAAAAAUUAUAUUCAGUUUGCAGUAGACAUUCCUUAAGUAUUUGUAUUUAUUUAUGAUUAUCAAUUUUACAUAACAUUAAUAUUCAACAGAGGAUUGAGCAUCA
# B7: chr11:43342853:43342954:+|3pUTR|ENSG00000166181|msi1|FALSE|unique (ssRNA)
# RNA: GGGAGUUCUACAGUCCGACGAUCCUAGUUCUGCUGAUAAAGAUCAUCAGUUUUGAAAGGUUACUGAUUUUCCUCUUCCCUCUUAGUUUUUUACCCAAUAUAUGGAGAAGAGUAAUGGUCAAUCUUAACAUUUUGUUUUAAUUGCAACAGAGGAUUGAGCAUCA
# B8: chr19:35623609:35623710:+|3pUTR|ENSG00000249115|unk|FALSE|unique (ssRNA)
# RNA: GGGAGUUCUACAGUCCGACGAUCGCCUUCUAGUUUGUAUAGUUUCUUUUUUUACAUGUAAAUCAGCCAUUUGGAAUUUAUCCUAGCACAUGGAUCCAAUUUUGUCUUAUUUUACAUAUAUCCUAGUAGCACUUACUGAAAUUCCAACAGAGGAUUGAGCAUCA
# B9: chr10:73917138:73917420:+|3pUTR|ENSG00000122861|msi1|FALSE|unique (ssRNA)
# RNA: GGGAGUUCUACAGUCCGACGAUCGGAAUGUAUUAUUCUGCAGCAUGACCUGUGACCAGCACUGUCUCAGUUUCACUUUCACAUAGAUGUCCCUUUCUUGGCCAGUUAUCCCUUCCUUUUAGCCUAGUUCAUCCAAUCCUCACUCAACAGAGGAUUGAGCAUCA
# B10: chr2:224511460:224511569:-|CDS|ENSG00000036257|unk|FALSE|bound_elsewhere (ssRNA)
# RNA: GGGAGUUCUACAGUCCGACGAUCGAAAGCCAGAAAUUUUUAGCAGAAAAUAGUGCUUCAGUAUAUAUAAAGAAAGUAGAAGCUAGAAUUAAUGAAGAAAUAGAACGAGUGAUGCACUGCCUUGACAAAUCAACGGAAGAACCACAACAGAGGAUUGAGCAUCA
# B11: ENSG00000198589:be:win_3201|CDS|ENSG00000198589|bound_else_gene|NA|bound_elsewhere_windowed (ssRNA)
# RNA: GGGAGUUCUACAGUCCGACGAUCAACUGGCAAAGAUUCAAUGACUGUCAGUGAAGUAACUGCUUCUAUAAGUUCUCCUUCAGAAGAGGAUGCCUCAGAGAUGCCAGAAUUCUUGGAUAAAUCUAUAGUAGAGGAAGAGGAAGACAACAGAGGAUUGAGCAUCA
# B12: chr8:11323570:11323671:+|3pUTR|ENSG00000104643|unk|FALSE|unique (ssRNA)
# RNA: GGGAGUUCUACAGUCCGACGAUCGAGCAUACAUAUACAAUGUGUUUCAAAUGCUGCUUGUAAAAUUAAACCAUCAUCUAGAAUAGAGUUAAUUUAUUAUAAUCAAGCUACAAAUAGGUUUUCUUAAACCAGAGAUGCACUGCCCAACAGAGGAUUGAGCAUCA
# Target: T1, UNK ZnF1-6 (called full-length)
# Experiment: nsRBNS (natural sequence RNA bind-n-seq); RBNS binding buffer (assumed for nsRBNS): 25 mM Tris pH 7.5, 150 mM KCl, 3 mM MgCl2, 0.01% Triton X-100, 500 ug/ml BSA, 20 U/ml SUPERase-In, 4 C; UNK is unkempt and MSI1 is Musashi-1; names of the RNAs are library labels; protein concentration not given here; high values mean tight binding
row,Binder,binding signal [enrichment R]
1,B1,0.623
2,B2,0.999
3,B3,0.592
4,B4,2.05
5,B5,0.615
6,B6,2.18
7,B7,3.5
8,B8,14.9
9,B9,1.54
10,B10,16.7
11,B11,0.614
12,B12,2.54
